The record followed here is ChEMBL document CHEMBL1961873, “Compounds: GSK PKIS; Assays: Nanosyn kinase panel” (2012).

For test [1], the target named is Platelet-derived growth factor receptor beta (Homo sapiens) (UniProt P09619). The following applies: at 1 µM.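 Note: each value is a mean percent inhibition.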
In test [2] the target is Tyrosine-protein kinase FRK (Homo sapiens) (UniProt P42685). The following applies: at 0.1 µM.
The target is the same in test [3]. The following applies: at 1 µM.
Test [4] has as its target Protein-tyrosine kinase 2-beta (Homo sapiens) (UniProt Q14289). The following applies: at 0.1 µM.
Test [5] shares this target. The following applies: at 1 µM.
Test [6] concerns the target Proto-oncogene tyrosine-protein kinase receptor Ret (Homo sapiens) (UniProt P07949). The following applies: at 0.1 µM.
For test [7] the target is unchanged. The following applies: at 1 µM.
Test [8] relates to Proto-oncogene tyrosine-protein kinase receptor Ret (Homo sapiens), P07949 [V804L]. The following applies: at 0.1 µM.
Chain of Proto-oncogene tyrosine-protein kinase receptor Ret (Homo sapiens), P07949 [V804L] (P07949 whole entry V804L): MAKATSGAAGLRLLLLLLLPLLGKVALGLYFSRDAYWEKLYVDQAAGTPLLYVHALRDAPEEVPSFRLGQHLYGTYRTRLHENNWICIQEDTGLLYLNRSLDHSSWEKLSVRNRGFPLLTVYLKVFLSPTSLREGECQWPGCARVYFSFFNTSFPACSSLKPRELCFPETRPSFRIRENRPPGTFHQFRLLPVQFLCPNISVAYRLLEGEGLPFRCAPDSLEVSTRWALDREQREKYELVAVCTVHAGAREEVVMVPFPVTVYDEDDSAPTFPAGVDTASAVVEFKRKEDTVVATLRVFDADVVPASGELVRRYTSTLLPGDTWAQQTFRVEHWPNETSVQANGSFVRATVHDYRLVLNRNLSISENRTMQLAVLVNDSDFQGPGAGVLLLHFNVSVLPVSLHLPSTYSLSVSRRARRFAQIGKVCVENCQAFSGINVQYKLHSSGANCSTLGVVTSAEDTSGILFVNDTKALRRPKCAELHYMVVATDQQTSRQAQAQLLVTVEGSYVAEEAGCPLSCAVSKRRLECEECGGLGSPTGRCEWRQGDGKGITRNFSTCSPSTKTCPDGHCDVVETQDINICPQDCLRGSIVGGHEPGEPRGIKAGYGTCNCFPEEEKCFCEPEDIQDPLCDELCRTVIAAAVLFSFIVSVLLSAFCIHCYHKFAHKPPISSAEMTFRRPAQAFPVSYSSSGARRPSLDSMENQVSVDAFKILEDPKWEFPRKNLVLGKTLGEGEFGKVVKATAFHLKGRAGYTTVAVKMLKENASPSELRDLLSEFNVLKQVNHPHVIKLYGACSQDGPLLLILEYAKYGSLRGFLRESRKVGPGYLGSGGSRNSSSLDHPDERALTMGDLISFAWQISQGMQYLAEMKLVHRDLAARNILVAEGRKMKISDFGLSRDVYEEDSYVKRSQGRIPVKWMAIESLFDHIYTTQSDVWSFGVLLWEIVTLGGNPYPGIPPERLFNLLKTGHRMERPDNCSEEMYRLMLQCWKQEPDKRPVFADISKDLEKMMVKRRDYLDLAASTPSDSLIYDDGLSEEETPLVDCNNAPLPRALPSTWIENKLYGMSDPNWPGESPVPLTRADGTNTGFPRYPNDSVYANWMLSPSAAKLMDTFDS
For test [9] the test system is unchanged. The following applies: at 1 µM.
In test [10] the test system is Proto-oncogene tyrosine-protein kinase receptor Ret (Homo sapiens), P07949 [Y791F]. The following applies: at 0.1 µM.
Chain of Proto-oncogene tyrosine-protein kinase receptor Ret (Homo sapiens), P07949 [Y791F] (P07949 whole entry Y791F): as the sequence (P07949 whole entry V804L) above, with Y791F, L804V counted along it

Chain of Platelet-derived growth factor receptor beta (Homo sapiens) (P09619 whole entry): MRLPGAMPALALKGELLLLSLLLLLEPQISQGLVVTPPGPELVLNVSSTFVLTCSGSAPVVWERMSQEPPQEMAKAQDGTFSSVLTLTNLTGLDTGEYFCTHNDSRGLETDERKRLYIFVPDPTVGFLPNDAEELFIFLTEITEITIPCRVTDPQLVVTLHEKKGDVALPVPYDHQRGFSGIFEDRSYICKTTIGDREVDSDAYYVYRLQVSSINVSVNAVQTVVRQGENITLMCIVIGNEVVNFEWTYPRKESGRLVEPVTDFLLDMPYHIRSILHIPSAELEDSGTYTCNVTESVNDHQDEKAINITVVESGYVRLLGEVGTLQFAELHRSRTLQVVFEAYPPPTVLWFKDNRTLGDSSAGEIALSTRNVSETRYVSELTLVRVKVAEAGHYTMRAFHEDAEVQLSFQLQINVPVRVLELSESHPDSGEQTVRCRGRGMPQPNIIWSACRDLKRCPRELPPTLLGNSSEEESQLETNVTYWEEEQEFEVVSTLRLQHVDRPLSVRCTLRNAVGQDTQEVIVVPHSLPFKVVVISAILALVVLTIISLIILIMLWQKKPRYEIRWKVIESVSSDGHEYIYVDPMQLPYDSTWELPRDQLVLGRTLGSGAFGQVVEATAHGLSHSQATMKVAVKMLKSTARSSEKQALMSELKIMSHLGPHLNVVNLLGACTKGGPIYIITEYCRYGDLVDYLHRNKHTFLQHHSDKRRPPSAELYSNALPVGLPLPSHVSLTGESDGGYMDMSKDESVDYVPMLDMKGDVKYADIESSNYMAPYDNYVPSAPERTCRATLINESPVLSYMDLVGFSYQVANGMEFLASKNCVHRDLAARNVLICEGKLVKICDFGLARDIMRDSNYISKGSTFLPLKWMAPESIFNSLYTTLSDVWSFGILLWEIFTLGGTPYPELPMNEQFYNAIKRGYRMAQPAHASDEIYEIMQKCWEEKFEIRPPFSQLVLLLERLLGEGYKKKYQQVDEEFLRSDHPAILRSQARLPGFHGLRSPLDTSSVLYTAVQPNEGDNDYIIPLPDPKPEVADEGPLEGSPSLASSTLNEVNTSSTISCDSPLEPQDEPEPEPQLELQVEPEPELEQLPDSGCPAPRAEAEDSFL
Chain of Tyrosine-protein kinase FRK (Homo sapiens) (P42685 whole entry): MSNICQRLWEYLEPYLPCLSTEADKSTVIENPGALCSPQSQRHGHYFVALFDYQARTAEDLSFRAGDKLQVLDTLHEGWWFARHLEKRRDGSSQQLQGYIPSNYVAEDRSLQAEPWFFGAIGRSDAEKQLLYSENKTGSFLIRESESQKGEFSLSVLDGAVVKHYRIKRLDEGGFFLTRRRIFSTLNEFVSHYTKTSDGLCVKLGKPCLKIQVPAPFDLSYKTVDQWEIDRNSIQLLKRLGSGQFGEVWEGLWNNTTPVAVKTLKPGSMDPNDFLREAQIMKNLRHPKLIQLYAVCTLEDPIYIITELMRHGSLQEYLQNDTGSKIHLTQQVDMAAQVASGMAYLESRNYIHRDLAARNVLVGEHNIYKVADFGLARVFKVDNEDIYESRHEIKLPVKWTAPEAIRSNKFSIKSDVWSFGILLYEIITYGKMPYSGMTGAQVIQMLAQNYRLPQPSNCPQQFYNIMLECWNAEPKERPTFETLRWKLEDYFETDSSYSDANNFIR
Chain of Protein-tyrosine kinase 2-beta (Homo sapiens) (Q14289 whole entry, looked up): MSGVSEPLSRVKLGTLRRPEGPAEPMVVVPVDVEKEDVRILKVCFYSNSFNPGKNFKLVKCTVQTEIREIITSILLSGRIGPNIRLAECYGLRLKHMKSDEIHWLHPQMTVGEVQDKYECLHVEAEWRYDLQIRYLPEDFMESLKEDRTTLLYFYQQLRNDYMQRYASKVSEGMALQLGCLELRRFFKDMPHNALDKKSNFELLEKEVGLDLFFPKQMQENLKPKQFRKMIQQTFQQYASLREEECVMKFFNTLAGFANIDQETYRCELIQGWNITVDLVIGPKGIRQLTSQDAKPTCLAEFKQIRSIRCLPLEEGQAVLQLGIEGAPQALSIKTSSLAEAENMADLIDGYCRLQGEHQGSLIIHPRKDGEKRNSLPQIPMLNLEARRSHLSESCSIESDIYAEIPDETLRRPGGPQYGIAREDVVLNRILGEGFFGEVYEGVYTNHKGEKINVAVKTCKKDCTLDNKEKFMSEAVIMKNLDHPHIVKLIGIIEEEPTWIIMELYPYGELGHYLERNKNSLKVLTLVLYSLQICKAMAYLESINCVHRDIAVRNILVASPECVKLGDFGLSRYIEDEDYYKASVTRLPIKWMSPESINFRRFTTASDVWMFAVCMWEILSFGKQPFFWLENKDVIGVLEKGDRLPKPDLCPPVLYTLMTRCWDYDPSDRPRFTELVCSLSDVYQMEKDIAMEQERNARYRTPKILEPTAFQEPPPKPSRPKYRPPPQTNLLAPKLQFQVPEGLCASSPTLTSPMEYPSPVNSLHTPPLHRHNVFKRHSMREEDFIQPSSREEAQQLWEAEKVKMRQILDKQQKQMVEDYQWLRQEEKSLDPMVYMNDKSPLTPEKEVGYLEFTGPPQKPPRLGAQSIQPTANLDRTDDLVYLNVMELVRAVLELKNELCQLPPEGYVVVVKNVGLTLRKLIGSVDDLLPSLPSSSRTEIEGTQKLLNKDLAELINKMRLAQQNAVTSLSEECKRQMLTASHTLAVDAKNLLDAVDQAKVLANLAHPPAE
Chain of Proto-oncogene tyrosine-protein kinase receptor Ret (Homo sapiens) (P07949 whole entry): as the sequence (P07949 whole entry V804L) above, with L804V counted along it

In the case of `NC(=O)c1cc(-c2ccncc2)cc(-c2ccccc2)c1N`, the inhibition (usually the relative decrease from the control value, in per cent) in test [1] was 26%; in [2] it was 3.05%; in test [3] it was 7.89%; in test [4], 10.8%; in test [5] it was 13.4%; in test [6], 6.99%. Also, the inhibition in [7] is 27%; in test [8] it was 2.8%; in test [9], 6.36%; in test [10] it was 6.34%.
As for `COc1cc(Nc2ncc3c(C)nc(-c4cccc(Oc5ccccc5)c4)n3n2)cc(OC)c1OC`, the inhibition came to 10.4% in test [1]; 0.9% in test [2]; 0.75% in test [3]; 5.25% in test [4]; 6.67% in [5]; 4.22% in test [6]. Further, the inhibition in test [7] worked out at 29.1%; in test [8], 8.26%; in [9], 43%; in test [10], 3.87%.
Regarding `O=C1Nc2ccccc2/C1=C/Nc1ccc(-n2cncn2)cc1`, the inhibition in test [1] came to 33.4%; in test [2], 2.78%; in [3] it was 3.04%; in test [4] it was 11.7%; in [5], 24.7%; in test [6], 15.4%. The inhibition stood at 48.6% in test [7], 20.2% in [8], 67.3% in test [9] and 12.9% in test [10].
For `CN(C)CCOc1ccc(-c2cc(-c3ccc4c(c3)CCC4=NO)c(-c3ccncc3)o2)cc1`, the inhibition in test [1] was 9.14%; in test [2] it was -1.02%; in [3] it was 0.49%; in test [4], -7.75%; in test [5], 0.57%; in test [6] it was 3.54%. Besides, the inhibition in test [7] is 1.85%; in test [8], 0.61%; in test [9] it was 1.37%; in test [10], -1.98%.
Regarding `CN(C)CCCNc1nccc(-c2c(-c3ccc(F)cc3)nn3cc(C(F)(F)F)ccc23)n1`, the inhibition was 14.1% in [1]; -0.09% in [2]; 1.37% in test [3]; -1.38% in test [4]; 1.42% in test [5]; 7.28% in test [6]. Further, the inhibition in [7] amounted to 10.8%; in test [8] it was 8.31%; in test [9], 21.7%; in [10], 10.9%.
As for `CN(C)c1ccc2c(c1)/C(=C/Nc1ccc(S(N)(=O)=O)cc1)C(=O)N2`, the inhibition in [1] is 71.3%; in [2], 1.57%; in test [3], 2.09%; in [4], 8.05%; in test [5] it was 31.7%; in [6], 20.2%. Further, the inhibition in test [7] was 51.5%; in test [8], 12.5%; in test [9], 51.1%; in test [10] it was 11.2%.
Take `COc1cc(Nc2ncc3c(C)nc(-c4cccc(C(F)(F)F)c4)n3n2)cc(OC)c1OC`: the inhibition in test [1] was 38%; in test [2], 1.36%; in test [3] it was 0.31%; in test [4] it was 11.8%; in test [5], 39.6%; in test [6], 7.14%. The inhibition in [7] turned out to be 39.1%; in test [8] it was 16.7%; in test [9] it was 57.4%; in test [10], 8.01%.
For `O=C1NC(=O)C(c2cccc(Cl)c2)=C1Nc1ccc(Cl)c(C(=O)O)c1`, the inhibition in [1] is 8.9%; in [2] it was -0.46%; in [3], 2.48%; in [4], 7.05%; in test [5], 6.6%; in [6], 7.27%. Besides, the inhibition came out at 3.52% in test [7], 5.17% in [8], 7.71% in test [9] and 3.26% in test [10].
As to `Fc1ccc(-c2ncn(CCCN3CCOCC3)c2-c2ccncc2)cc1`, the inhibition in test [1] is 6.02%; in test [2] it was 0.05%; in test [3], -1.57%; in test [4], 0.29%; in test [5] it was -0.89%; in test [6] it was 0.8%. Further, the inhibition in [7] was 2.72%; in test [8], -0.64%; in test [9], 0.11%; in [10], 2.85%.
Regarding `CCc1ccc(Oc2nccc(-c3c(-c4ccc(F)cc4)ncn3C3CCNCC3)n2)cc1`, the inhibition in test [1] was 13.8%; in test [2], 0.83%; in test [3], -0.45%; in [4], -1.83%; in [5], 2.07%; in test [6], 3.04%. For the same compound, the inhibition amounted to 7.38% in test [7], 3.58% in [8], 4.57% in [9] and 4% in test [10].
As to `Fc1ccc(-c2c(-c3ccncc3)nc3n2CCS3)cc1`, the inhibition in [1] stood at 5.75%; in [2], 1.6%; in [3], 2.05%; in test [4], 10.7%; in test [5], 4.18%; in test [6] it was 1.13%. For the same compound, the inhibition in test [7] came out at 7.86%; in test [8], 3.1%; in test [9], 6.64%; in test [10], 3.14%.
In the case of `Fc1ccc(-c2ncn(C3CCNCC3)c2-c2ccnc(Oc3ccc(Oc4ccccc4)cc3)n2)cc1`, the inhibition in test [1] came to 3.75%; in test [2] it was 2.37%; in test [3], 2.86%; in test [4], 3.19%; in [5], 6.71%; in [6] it was 2.36%. Moreover, the inhibition in test [7] is 5.4%; in test [8], 3.16%; in test [9], 7.16%; in test [10], 15.6%.
For the compound `COc1ccc2cc(-c3c(-c4ccncc4)nc(-c4ccc([S+](C)[O-])cc4C)n3C)ccc2c1` (stereo not given), the inhibition in [1] was 5.35%; in test [2], -0.28%; in test [3], -0.05%; in [4], -4.54%; in [5] it was -2.74%; in [6] it was 2.66%. Further, the inhibition turned out to be 22.2% in test [7], 1.07% in [8], 2.78% in [9] and 2% in test [10].
`COc1cc(C)c(N(C)C(=O)CN(C)C)cc1Nc1nc(Nc2cccc(F)c2C(N)=O)c2cc[nH]c2n1`: the inhibition was 2.38% in [1]; -0.14% in [2]; 1.16% in test [3]; 14.7% in test [4]; 45.8% in test [5]; 6.8% in test [6]. In addition, the inhibition is 3.71% in test [7], 8.2% in test [8], 4.18% in test [9] and 3.57% in test [10].
As for `CCN(CC)Cc1ccc(Nc2nccc(-c3cnn4ncccc34)n2)cc1`, the inhibition is 71.8% in test [1]; 2.63% in test [2]; 3.76% in test [3]; 24.8% in test [4]; 81.3% in [5]; 4.61% in [6]. For the same compound, the inhibition in test [7] was 12.8%; in test [8], 2.46%; in test [9] it was 16.3%; in test [10], 5.39%.
In the case of `CCS(=O)(=O)c1ccc(OC)c(Nc2ncc(-c3ccccc3Cl)o2)c1`, the inhibition in test [1] stood at 28%; in test [2] it was 0.68%; in test [3], 4.99%; in [4], 6.54%; in [5], 45.2%; in [6] it was 4%. For the same compound, the inhibition in test [7] came out at 8.62%; in test [8], 3.06%; in [9], 21.2%; in test [10] it was 2.23%.
Turning to `CN(c1ccc(NC(=O)Nc2c(Cl)cccc2Cl)cc1)c1ccnc(Nc2cccc(CS(C)(=O)=O)c2)n1`, the inhibition was 77.7% in test [1]; 3.86% in test [2]; 14.5% in [3]; 55.1% in [4]; 29.7% in test [5]; 23.8% in [6]. In addition, the inhibition is 48.6% in [7], 13.2% in test [8], 41% in test [9] and 24.4% in [10].
